Source: PubChem BioAssay (NCI)
Values joined by “and” are separate entries in the source; they are usually repeats but may differ in a detail not shown here. Equal entries are not always repeated. About 83,000 compounds went through this panel and 20% of them were active in at least one assay; those are over-represented in the sample as a whole.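 48-hour exposure, single concentration, 96-well plates; percent growth endpoint where 0 means no net growth. Active: below 10.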 Active and inactive are the calls of the source.

How the values were obtained:
Assay in all cases: NCI-60 one-dose screen, 48 h (100 = growth as untreated, 0 = no growth, -100 = all killed)
NCI-H226 lung = system: NCI-H226 lung
NCI-H322M lung = system: NCI-H322M lung
HOP-62 NSCLC = system: HOP-62 NSCLC
NCI-H460 lung = system: NCI-H460 lung
HOP-92 NSCLC = system: HOP-92 NSCLC
NCI-H522 lung = conditions: 10 µM unless noted
A549/ATCC NSCLC = system: A549/ATCC NSCLC
786-0 renal = system: 786-0 renal
COLO 205 colon = system: COLO 205 colon
DU-145 prostate = system: DU-145 prostate
K-562 leukemia = system: K-562 leukemia
MALME-3M melanoma = system: MALME-3M melanoma
MDA-MB-231 breast = system: MDA-MB-231 breast
RXF 393 renal = system: RXF 393 renal
SF-268 CNS = system: SF-268 CNS
SF-295 CNS = system: SF-295 CNS
SF-539 CNS = system: SF-539 CNS
UACC-257 melanoma = conditions: 10 µM unless noted
M14 melanoma = system: M14 melanoma

Measured: growth

CNc1ccc(Cl)cc1S(=O)(=O)c1ccccc1[N+](=O)[O-]
inactive: NCI-H226 lung; 10 µM unless noted 114% and 103% | NCI-H322M lung; 10 µM unless noted 89.1% and 91% | HOP-62 NSCLC; 10 µM unless noted 147% and 94.8% | NCI-H460 lung; 10 µM unless noted 107% and 108% | HOP-92 NSCLC; 10 µM unless noted 93% and 100% | NCI-H522 lung 78.3% and 75% | A549/ATCC NSCLC; 10 µM unless noted 23.3% and 94.4% | 786-0 renal; 10 µM unless noted 116% and 100% | COLO 205 colon; 10 µM unless noted 117% | DU-145 prostate; 10 µM unless noted 105% | K-562 leukemia; 10 µM unless noted 55.7% and 73.3% | MALME-3M melanoma; 10 µM unless noted 78.2% and 91.1% | MDA-MB-231 breast; 10 µM unless noted 77.7% and 97% | RXF 393 renal; 10 µM unless noted 25.1% and 126% | SF-268 CNS; 10 µM unless noted 106% and 90.6% | SF-295 CNS; 10 µM unless noted 108% and 104% | SF-539 CNS; 10 µM unless noted 86.4% and 98.3% | UACC-257 melanoma 75.7% and 89.8% | M14 melanoma; 10 µM unless noted 115% and 83.4%

CC1NC(C)c2ccc3ccccc3c2O1 (stereo unspecified)
inactive: NCI-H226 lung; 10 µM unless noted 102% | NCI-H322M lung; 10 µM unless noted 106% | HOP-62 NSCLC; 10 µM unless noted 108% | NCI-H460 lung; 10 µM unless noted 108% | HOP-92 NSCLC; 10 µM unless noted 101% | NCI-H522 lung 88.6% | A549/ATCC NSCLC; 10 µM unless noted 106% | 786-0 renal; 10 µM unless noted 104% | COLO 205 colon; 10 µM unless noted 121% | DU-145 prostate; 10 µM unless noted 104% | K-562 leukemia; 10 µM unless noted 104% | MALME-3M melanoma; 10 µM unless noted 119% | MDA-MB-231 breast; 10 µM unless noted 110% | RXF 393 renal; 10 µM unless noted 120% | SF-268 CNS; 10 µM unless noted 101% | SF-295 CNS; 10 µM unless noted 116% | SF-539 CNS; 10 µM unless noted 102% | UACC-257 melanoma 99.4% | M14 melanoma; 10 µM unless noted 92.5%

C#CCOC(=O)C(N)CS (stereo unspecified)
inactive: NCI-H226 lung; 10 µM unless noted 99.9% | NCI-H322M lung; 10 µM unless noted 97.6% | HOP-62 NSCLC; 10 µM unless noted 93.2% | NCI-H460 lung; 10 µM unless noted 103% | HOP-92 NSCLC; 10 µM unless noted 93.9% | NCI-H522 lung 111% | A549/ATCC NSCLC; 10 µM unless noted 118% | 786-0 renal; 10 µM unless noted 106% | COLO 205 colon; 10 µM unless noted 106% | DU-145 prostate; 10 µM unless noted 113% | K-562 leukemia; 10 µM unless noted 102% | MALME-3M melanoma; 10 µM unless noted 96.6% | MDA-MB-231 breast; 10 µM unless noted 84.2% | RXF 393 renal; 10 µM unless noted 106% | SF-268 CNS; 10 µM unless noted 96.4% | SF-295 CNS; 10 µM unless noted 96.5% | SF-539 CNS; 10 µM unless noted 86.6% | UACC-257 melanoma 107% | M14 melanoma; 10 µM unless noted 97.1%

CS/C(=C\c1ccc(C(=O)c2ccc(C)cc2)n1C)S(C)=O (stereo unspecified)
inactive: NCI-H226 lung; 10 µM 81.3% | NCI-H226 lung; 100 µM 72.3% | NCI-H322M lung; 10 µM 98% | NCI-H322M lung; 100 µM 103% | HOP-62 NSCLC; 10 µM 96.8% | HOP-62 NSCLC; 100 µM 76.9% | NCI-H460 lung; 10 µM 96.8% | NCI-H460 lung; 100 µM 91.4% | HOP-92 NSCLC; 10 µM 71.7% | HOP-92 NSCLC; 100 µM 64.6% | A549/ATCC NSCLC; 10 µM 85.1% | A549/ATCC NSCLC; 100 µM 65.7% | 786-0 renal; 10 µM 99.4% | 786-0 renal; 100 µM 74.1% | COLO 205 colon; 10 µM 126% | COLO 205 colon; 100 µM 93.5% | DU-145 prostate; 10 µM 110% | DU-145 prostate; 100 µM 88.1% | K-562 leukemia; 10 µM 44.4% | K-562 leukemia; 100 µM 26.3% | MALME-3M melanoma; 10 µM 95% | MALME-3M melanoma; 100 µM 69.3% | MDA-MB-231 breast; 10 µM 89.6% | MDA-MB-231 breast; 100 µM 85.6% | RXF 393 renal; 10 µM 101% | RXF 393 renal; 100 µM 73.2% | SF-268 CNS; 10 µM 112% | SF-268 CNS; 100 µM 93.2% | SF-295 CNS; 10 µM 60.7% | SF-295 CNS; 100 µM 62.2% | SF-539 CNS; 10 µM 91.3% | SF-539 CNS; 100 µM 80.4% | UACC-257 melanoma 64.6% [100 µM] | M14 melanoma; 10 µM 103% | M14 melanoma; 100 µM 69%
active: NCI-H522 lung 6.15% [100 µM]

N#CC(=S)Nc1ccc(Cl)c(Cl)c1
active: NCI-H226 lung; 10 µM unless noted 9.29% | NCI-H322M lung; 10 µM unless noted -3.76% | NCI-H460 lung; 10 µM unless noted 9.12% | HOP-92 NSCLC; 10 µM unless noted -15.6% | NCI-H522 lung -14% | COLO 205 colon; 10 µM unless noted -22% | MALME-3M melanoma; 10 µM unless noted -13.4% | MDA-MB-231 breast; 10 µM unless noted -4.8% | SF-295 CNS; 10 µM unless noted -0.242% | SF-539 CNS; 10 µM unless noted 8.61% | UACC-257 melanoma -6.42%
inactive: HOP-62 NSCLC; 10 µM unless noted 24.3% | A549/ATCC NSCLC; 10 µM unless noted 15.6% | 786-0 renal; 10 µM unless noted 14.2% | DU-145 prostate; 10 µM unless noted 18.6% | K-562 leukemia; 10 µM unless noted 16.1% | RXF 393 renal; 10 µM unless noted 13% | SF-268 CNS; 10 µM unless noted 11% | M14 melanoma; 10 µM unless noted 26.1%

CC1=CC(=O)c2cccc(NC3=NCCO3)c21
inactive: NCI-H226 lung; 10 µM unless noted 94.2% | NCI-H322M lung; 10 µM unless noted 99.4% | HOP-62 NSCLC; 10 µM unless noted 84.9% | NCI-H460 lung; 10 µM unless noted 107% | HOP-92 NSCLC; 10 µM unless noted 77.6% | NCI-H522 lung 87.8% | A549/ATCC NSCLC; 10 µM unless noted 92.3% | 786-0 renal; 10 µM unless noted 91.9% | COLO 205 colon; 10 µM unless noted 102% | DU-145 prostate; 10 µM unless noted 108% | K-562 leukemia; 10 µM unless noted 82.4% | MALME-3M melanoma; 10 µM unless noted 93.4% | MDA-MB-231 breast; 10 µM unless noted 102% | RXF 393 renal; 10 µM unless noted 117% | SF-268 CNS; 10 µM unless noted 100% | SF-295 CNS; 10 µM unless noted 95.1% | SF-539 CNS; 10 µM unless noted 95.7% | UACC-257 melanoma 94.2% | M14 melanoma; 10 µM unless noted 97.1%
